HP1b chromo inh: blocks HP1-beta chromodomain binding to methylated histone tails | P83916 | AlphaScreen HP1-beta / biotin-H3K9me3 peptide binding | Potency, µM (doses to about 114 µM), without a hit: at the highest dose activity change, negative = inhibition, actives largely listed as inhibitors | hit rate 0.56% among 390,000; further: nearly all actives have a fitted effect of over 70% in size
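AlphaScreen: HP1-beta (50 nM) preformed 30 min with biotin-H3(1-18)K9me3 peptide (50 nM) in PBS pH 7.4, 0.01% Tween-20. Compound added for 30 min at RT, then streptavidin donor/nickel chelate acceptor beads (10 ug/mL) for 30 min.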
G9a inh: inhibitors of human histone lysine methyltransferase G9a. Potency, µM (series often up to 102 µM), inactives show top-dose activity, negative = inhibition, hits mostly inhibitors. G9a H3K9 monomethylation, AlphaScreen, 2 h. hit rate 8.8% among 350,000; further: on the % scale 0 is the no-effect control and ±100 the full control effect; nearly all actives have a fitted effect of over 75% in size
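G9a (20 nM) preincubated 15 min RT with compounds, then 500 nM biotinylated H3K9 peptide and 20 uM SAM added; 2 h RT reaction. Monomethyl-H3K9 product detected by AlphaScreen with anti-H3K9me1 antibody, streptavidin donor and anti-rabbit IgG acceptor beads.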
Sfp inh: inhibitors of Bacillus subtilis Sfp phosphopantetheinyl transferase; Biochemical Sfp PPTase activity, qHTS; Potency, µM, without a hit: largest response in the series, negative = inhibition, usual class: inhibitors; hit rate 3.5% among 310,000; AID 1490;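 further: the enzyme is Sfp with the accession as filed and its product quenches rhodamine fluorescence; 0% = enzyme reaction without inhibitor and -100% = no enzyme wells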
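Compounds were incubated with enzyme (final 15 nM) for 15 min at room temperature before substrate addition started the reaction. Fluorescence at 525 nm excitation, 598 nm emission was recorded immediately and after 30 minutes.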
L3MBTL1 inh: L3MBTL1 (human) inhibition; Potency, µM (titrated, usually from 57.1 µM), for the others: top-dose activity, negative = inhibition, usual class: inhibitors; AlphaScreen L3MBTL1–H3K9me1 peptide binding; hit rate 0.66% among 230,000; Q9Y468; AID 485360; further: on the % scale 0 is the no-effect control and ±100 the full control effect; nearly all actives have a fitted effect of over 60% in size
Target sequence (Q9Y468 whole entry, looked up): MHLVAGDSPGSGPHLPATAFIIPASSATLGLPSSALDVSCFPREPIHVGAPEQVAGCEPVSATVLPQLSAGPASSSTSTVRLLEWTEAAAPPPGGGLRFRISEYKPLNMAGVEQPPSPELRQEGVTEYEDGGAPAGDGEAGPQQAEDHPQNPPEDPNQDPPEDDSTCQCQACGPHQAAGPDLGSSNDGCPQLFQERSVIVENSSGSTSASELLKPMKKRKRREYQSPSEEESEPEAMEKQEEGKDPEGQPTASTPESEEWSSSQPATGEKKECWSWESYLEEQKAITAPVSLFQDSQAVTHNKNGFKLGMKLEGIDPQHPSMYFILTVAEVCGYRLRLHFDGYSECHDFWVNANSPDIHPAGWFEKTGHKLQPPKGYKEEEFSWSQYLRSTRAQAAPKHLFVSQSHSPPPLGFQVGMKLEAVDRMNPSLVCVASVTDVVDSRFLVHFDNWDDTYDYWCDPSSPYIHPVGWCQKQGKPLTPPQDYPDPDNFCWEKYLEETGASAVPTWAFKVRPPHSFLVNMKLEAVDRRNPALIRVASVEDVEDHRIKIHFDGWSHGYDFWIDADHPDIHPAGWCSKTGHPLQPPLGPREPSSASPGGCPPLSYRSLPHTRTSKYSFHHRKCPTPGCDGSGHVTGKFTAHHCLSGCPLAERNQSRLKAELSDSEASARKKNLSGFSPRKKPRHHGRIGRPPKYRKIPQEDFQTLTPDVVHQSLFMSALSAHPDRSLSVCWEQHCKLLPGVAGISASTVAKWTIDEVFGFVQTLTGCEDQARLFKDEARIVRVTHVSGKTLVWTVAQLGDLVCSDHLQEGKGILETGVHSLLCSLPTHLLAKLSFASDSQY
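Displacement of a biotinylated histone H3(1-15) peptide monomethylated at Lys9 (75 nM) from L3MBTL1 (50 nM) was measured by AlphaScreen after a 30 min room-temperature compound incubation; cefsulodin titration served as intraplate control.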
JMJD2A Tudor: JMJD2A Tudor domain (human) inhibition. Potency, µM (titrated, usually from 114 µM), without a hit: at the highest dose activity change, negative = inhibition, actives largely listed as inhibitors. O75164. hit rate 4.4% among 390,000. AlphaScreen JMJD2A-Tudor / H3K4me3 peptide binding; further: on the % scale 0 is the no-effect control and ±100 the full control effect; nearly all actives have a fitted effect of over 50% in size
BAZ2B block: BAZ2B (human) inhibition | Potency, µM (highest dose often 114 µM), without a hit: at the highest dose activity change, negative = inhibition, usual class: inhibitors | Q9UIF8 | hit rate 4.4% among 360,000 | AID 504333 | AlphaScreen BAZ2B-H3K14Ac peptide displacement; further: on the % scale 0 is the no-effect control and ±100 the full control effect; nearly all actives have a fitted effect of over 60% in size
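Multi-concentration screen (max 110 uM) measuring displacement of acetylated histone H3 peptide from BAZ2B by AlphaScreen, using 50 nM protein, 50 nM peptide and 10 ug/mL streptavidin donor plus Ni-chelate acceptor beads.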
The depositor's hits bear a star; [ ] = dose if it differs, or a comment. Most compounds without a hit are left out; they make up all but 12% or so of the library. The call rests on the fitted dose curve; in most records, active means well fitted curve in the direction sought with a large enough effect; inconclusive means small, poorly fitted or top-dose-only effect, or another doubt; inactive means no such curve, though single readings can be large; an effect the other way counts as inactive or inconclusive. Potency means the concentration at half of the fitted maximal effect.

Results for CCn1c(SCC(=O)N2CCN(c3ccccc3)CC2)nc2c(c1=O)SC(C)C2 (stereo unspecified) ?
HP1b chromo inh: 15.4%; G9a inh: inconclusive; Sfp inh: 13.8%; L3MBTL1 inh: inconclusive; JMJD2A Tudor: -27.8%; BAZ2B block: -26.7%

What do the screens show for `O=C(CN1CCN(Cc2ccccc2Cl)C1=O)N1CCCCCC1`?
HP1b chromo inh: 27.0%; G9a inh: -3.8%; Sfp inh: 17.5%; JMJD2A Tudor: -21.3%; BAZ2B block: -23.9%

What do the screens show for `Cc1ccc(NC(=O)CSc2nnc3c(n2)[nH]c2ccccc23)cc1`?
HP1b chromo inh: 19.2%; G9a inh: 20.1%; Sfp inh: 13.5%; JMJD2A Tudor: -8.3%; BAZ2B block: -1.1%

What do the screens show for `O=C1CSC(=S)N1c1ccc(F)cc1`?
G9a inh: inconclusive; Sfp inh: -15.8%; BAZ2B block: -28.9%

How did N#C/C(=C\c1cc(Br)c(O)c(Br)c1)c1nc2ccccc2c(=O)[nH]1 do in these assays?
HP1b chromo inh: -18.3%; G9a inh: 3.5%[59 µM]; JMJD2A Tudor: inconclusive; BAZ2B block: inconclusive

How did CC(C)(C)CC(C)(C)N1CNC(=S)NC1 do in these assays?
HP1b chromo inh: 30.6%; G9a inh: 44.7µM*; Sfp inh: 7.9%; L3MBTL1 inh: -11.0%; JMJD2A Tudor: -7.7%; BAZ2B block: -4.1%

How did COC(=O)CN1CCN(C(c2ccccc2)c2ccccc2)CC1 do in these assays?
HP1b chromo inh: 27.6%; G9a inh: 56.2µM*; Sfp inh: -4.5%; L3MBTL1 inh: 1.1%; JMJD2A Tudor: -23.1%; BAZ2B block: 7.8%

What do the screens show for `O=C(NCc1ccco1)[C@@H]1CSC2c3ccccc3C(=O)N21` (stereo partly specified)?
HP1b chromo inh: -2.8%; G9a inh: -6.1%[12.7 µM]; Sfp inh: 35.5µM*; JMJD2A Tudor: inconclusive; BAZ2B block: inconclusive

What do the screens show for `Fc1cc(F)cc(Nc2nc(NC3CCCC3)nc(C3CO3)n2)c1` (stereo unspecified)?
JMJD2A Tudor: -21.9%

What do the screens show for `O=C(NNC(=S)NC(=O)c1ccc(F)cc1)c1cccnc1`?
HP1b chromo inh: 5.9%; G9a inh: 11.2µM*; Sfp inh: 4.1%; JMJD2A Tudor: -8.1%; BAZ2B block: 7.2%

How did O=C(Nc1ccc2nc(SCCOc3ccccc3)sc2c1)c1ccc2c(c1)OCO2 do in these assays?
HP1b chromo inh: 37.3%; G9a inh: -2.8%[59 µM]; JMJD2A Tudor: -10.3%; BAZ2B block: -8.5%

Results for Cc1ccc(NC(=O)CSc2nc3c(oc4ccccc43)c(=O)n2Cc2ccco2)cc1 ?
HP1b chromo inh: 0.5%; G9a inh: 2.6%[59 µM]; JMJD2A Tudor: inconclusive; BAZ2B block: 4.9%

How did CCOC(=O)c1c(N)sc2c1CCC(C)C2 (stereo unspecified) do in these assays?
HP1b chromo inh: -8.6%; G9a inh: inconclusive; Sfp inh: 50.1µM*; L3MBTL1 inh: -3.1%; JMJD2A Tudor: -22.0%; BAZ2B block: inconclusive

How did C=CC[n+]1ccc(/C=C2\C=Cc3cc(C)ccc3N2CC)c2ccccc21 do in these assays?
HP1b chromo inh: inconclusive; G9a inh: 14.1µM*; Sfp inh: -18.4%; JMJD2A Tudor: 20µM*; BAZ2B block: 14.1µM*

What do the screens show for `Cc1onc(-c2ccccc2)c1C(=O)NC(=S)NNC(=O)c1ccccc1O`?
HP1b chromo inh: -6.4%; G9a inh: -3.7%[59 µM]; Sfp inh: 14.1%; L3MBTL1 inh: inconclusive; JMJD2A Tudor: 79.4µM*; BAZ2B block: 35.5µM*

Results for O=C(CSc1ccccn1)N1CCN(c2cccc(Cl)c2)CC1 ?
HP1b chromo inh: -0.5%; G9a inh: 2.82µM*; Sfp inh: 50.1µM*; JMJD2A Tudor: 79.4µM*; BAZ2B block: -19.8%

Results for COc1ccc(NC(=O)N2CC3(CCN(S(C)(=O)=O)CC3)C2)cc1 ?
G9a inh: 6.8%[12.7 µM]; Sfp inh: -1.2%

What do the screens show for `O=C(COC(=O)c1ccc(F)cc1Cl)NCc1ccco1`?
HP1b chromo inh: inconclusive; G9a inh: inconclusive; L3MBTL1 inh: inconclusive; JMJD2A Tudor: 50.1µM*; BAZ2B block: 50.1µM*

How did Cc1ccc(-c2nc(S(=O)(=O)c3ccc(F)cc3)c(SCC(=O)NCC3CCCO3)o2)cc1 (stereo unspecified) do in these assays?
HP1b chromo inh: -18.8%; G9a inh: 14.1µM*; Sfp inh: -6.8%; L3MBTL1 inh: -23.0%; JMJD2A Tudor: -18.9%[57.1 µM]; BAZ2B block: 1.2%

Results for O=c1cc(CSc2ccc(Cl)cc2)[nH]c2[nH]n(-c3ccccc3)c(=O)c12 ?
HP1b chromo inh: inconclusive; G9a inh: 39.8µM*; Sfp inh: 2.8%; L3MBTL1 inh: inconclusive; JMJD2A Tudor: inconclusive; BAZ2B block: 35.5µM*

What do the screens show for `O=S(=O)(NN=C1CCCCCC1)c1ccccc1`?
HP1b chromo inh: 30.4%; G9a inh: 35.4%; Sfp inh: 17.1%; JMJD2A Tudor: 5.5%; BAZ2B block: -1.6%

How did C=CS(=O)(=O)c1c2cc(OC)ccc2nc2ccc(OC)cc12 do in these assays?
HP1b chromo inh: 59.9%; JMJD2A Tudor: 25.7%

Results for COc1ccc(Oc2cc(NN3CCCCC3)c([N+](=O)[O-])cc2[N+](=O)[O-])cc1OC ?
HP1b chromo inh: -25.6%; G9a inh: inconclusive; Sfp inh: -6.6%; L3MBTL1 inh: -24.0%; JMJD2A Tudor: inconclusive; BAZ2B block: inconclusive

How did O=C(NCCCN1CCCC1=O)c1ccc2c(=O)n(-c3ccccc3F)c(=S)[nH]c2c1 do in these assays?
HP1b chromo inh: 29.3%; G9a inh: 25.1µM*; Sfp inh: inconclusive; L3MBTL1 inh: 0.6%; JMJD2A Tudor: inconclusive; BAZ2B block: inconclusive

Results for Cc1c(Cl)cccc1NS(=O)(=O)c1cc2c(cc1F)NC(=O)CC2 ?
JMJD2A Tudor: -19.9%

Screening data deposited in PubChem BioAssay by National Center for Advancing Translational Sciences (NCATS).
